Screen size: about 320,000 compounds; about 2,100 (0.66%) were called active. Not shown: some 53% with an inconclusive outcome. Calls come from the whole dose curve; as a rule, active = well fitted inhibition curve with a large enough effect in the signal ratio, with a control signal flat (not every such curve was filed as active); inconclusive = small, poorly fitted or top-dose-only effect, or effect the other way, or a change in a side signal; inactive = flat fitted curve, though single readings scatter; the % refers to the signal ratio. This excerpt belongs to a sample that is enriched for actives.
Potency is the fitted concentration of half-maximal effect.

This assay in a line: qHTS Assay for Lipid Storage Modulators in Drosophila S3 Cells.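 For cell number change: cells counted by Cell Tracker Red CMTPX staining in the red channel.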 The note with it: BODIPY lipid droplet fluorescence, 18-24 h, cells fed with added oleic acid; cell number change: measured here: cell count max response; series mostly up to 46.1 µM. The gist of the method: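 Drosophila S3 cells got compounds at several concentrations plus oleic acid (400 uM solution). Laser-scanning cytometry with 488 nm excitation read lipid droplets at 500-530 nm and cells at 575-640 nm. Percent activity was relative to 20 uM Triacsin C.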
(qHTS replaces the single test concentration by a dilution series.)
For the compound `COC(=O)c1ccc(-c2nc(O)c(C)s2)cc1`, the Potency result was “inactive”.
As to `Clc1cc(CSc2ccccc2)nc(-c2ccccc2)n1`, the Potency entry was “inactive”.
As to `O=C1C(Cl)=C(Nc2ccccc2)C(=O)c2ccccc21`, the Potency entry was “inactive” and the cell number change is -30.2%.
Regarding `COc1ccccc1NC(=O)C(C/C=C(/C)Cl)C(C)=O` (centres undefined), the Potency entry was “inactive” and the cell number change was determined as 12.3%.
For the compound `COc1ccccc1N=C1NC(=O)/C(=C/c2ccc(N(C)C)cc2)S1`, the Potency was 10.3 µM (active) and the cell number change is -21.8%.
In the case of `COc1nn(-c2ccccc2)c(=O)c(Cl)c1Cl`, the Potency is 11.6 µM (active) and the cell number change was -20%.
Take `CCOc1cc(C(=O)N2CCC(CC3CC(c4cccc(Br)c4)=NO3)(C(=O)NCC3CCCCC3)CC2)cc(OCC)c1OCC` (centres undefined): the Potency was 2.06 µM (active) and the cell number change was 23.9%.
As for `COc1ccc(C2=NOC(C(=O)Nc3ccc4c(c3)OCO4)C2)cc1` (centres undefined), the Potency entry is “inactive” and the cell number change was 14.2%.
Taken in the same sequence, the figures for `CSc1cc(C)n(-c2ccc(Cl)cc2)c(=S)c1C(C)=O` were “inactive” and 5.69%.
`O=C(c1ccccc1)N1CCC(CC2CC(c3cccc(Br)c3)=NO2)(C(=O)NCC2CCCCC2)CC1` (centres undefined): the Potency entry is “inactive” and the cell number change came out at 21.3%.
Taken in the same sequence, the figures for `CCOc1cc(C(c2c(C)[nH][nH]c2=O)c2c(C)[nH][nH]c2=O)ccc1OS(=O)(=O)c1ccc(C)cc1` were “inactive” and 16%.
As to `COC(=O)CN(c1cccc(OC)c1)S(C)(=O)=O`, the Potency was 16.4 µM (active) and the cell number change is -6.69%.
In the case of `Cc1ccc(C(=O)Nc2ccc(C(=O)N/N=C/c3cccnc3)cc2)cc1`, the Potency entry is “inactive” and the cell number change stood at 17.5%.
The corresponding values for `CC(C)n1cnc2c(Nc3cccc(Cl)c3)nc(NCCCO)nc21` are “inactive” and 1.01%.
Take `CC(C)c1ccc(/C=N/NC(=O)CC(=O)NC2CCCCC2)cc1`: the Potency entry is “inactive” and the cell number change was 0.119%.
For the compound `COc1cccc(N2C(=NC(=O)C3CCCCC3)SC3CS(=O)(=O)CC32)c1` (centres undefined), the Potency result was “inactive” and the cell number change was -4.58%.
On to `COC(=O)C1=C(C)N(C)C(=O)NC1c1ccccc1` (centres undefined), for which the Potency is 29.1 µM (active) and the cell number change is -9.2%.
Consider `CC(=O)Nc1ccc(NC(=O)C2CC(=O)Nc3nc4ccccc4n32)cc1` (centres undefined), for which the Potency result was “inactive” and the cell number change stood at -1.64%.
On to `O=[N+]([O-])c1ccccc1/C=N/N1CCN(Cc2ccccc2)CC1`, for which the Potency was 1.3 µM (active) and the cell number change was -5.28%.
As to `COc1ccccc1NS(=O)(=O)c1ccc2oc(SC(C)C(=O)N3CCNC3=O)nc2c1` (centres undefined), the Potency result was “inactive” and the cell number change was found to be -7.72%.
Regarding `CCc1nc2ccc(C(=O)NCc3ccc(C)o3)cc2nc1CC`, the Potency entry is “inactive” and the cell number change is -3.07%.
In the case of `CCSc1nnc(NC(=O)Nc2cccc(C)c2)s1`, the Potency entry is “inactive” and the cell number change was 17%.
Turning to `O=C1NCCN(Cc2ccc(Cl)c(F)c2)C1CC(=O)N1CCCCO1` (centres undefined), the Potency entry is “inactive” and the cell number change turned out to be 5.73%.
Consider `C/C(=N\NC(=O)c1nnn(-c2nonc2N)c1CSc1ccccc1)c1ccco1`, for which the Potency entry was “inactive”.
With `COCCn1c(=O)[nH]c2cc(C(=O)NC(C)C)ccc2c1=O`, the Potency entry was “inactive” and the cell number change came to 2.66%.
For the compound `Cc1ccccc1NC(=O)NC1(C(=O)NCCCN2CCOCC2)CCCCC1`, the Potency entry was “inactive” and the cell number change came to -17.7%.
In the case of `Cc1ccc(S(=O)(=O)N2CCN(C(=O)c3nn(C(C)C)c(=O)c4ccccc34)CC2)cc1C`, the Potency result is “inactive”.
`COC(=O)Cn1c(=O)cnc2ccccc21`: the Potency was 16.4 µM (active) and the cell number change is 11.6%.
For `COc1cccc(-c2nc(-c3ccccn3)no2)c1`, the Potency entry was “inactive” and the cell number change was -6.27%.
The corresponding values for `COc1ccc(C(NC(=O)C(C)(C)C)NC(=O)C(C)(C)C)cc1` are “inactive” and -2.15%.
In the case of `Fc1ccc(-c2csc(-c3ccncc3)n2)cc1`, the Potency entry was “inactive” and the cell number change was 8.89%.
As for `CCOC(=O)c1cnc(NCc2ccccc2)nc1C`, the Potency result is “inactive” and the cell number change is -8.98%.
With `CNC(=O)NC(=O)COc1ccc2oc3c(c2c1)CCCC3`, the Potency is 0.58 µM (active) and the cell number change is 18.9%.
For `O=C(Nc1ccc(F)cc1)c1cccc(N2C(=O)C3C4C=CC(C4)C3C2=O)c1` (centres undefined), the Potency result was “inactive” and the cell number change was -17.9%.
On to `O=C(N/N=C/c1ccccc1)c1ccc(NC(=O)c2ccc(F)cc2)cc1`, for which the Potency entry was “inactive” and the cell number change was 8.73%.
Take `COc1ccc(C(=O)/C=C/c2ccc(O)cc2)cc1`: the Potency entry is “inactive” and the cell number change was -17.3%.
The corresponding values for `COc1ccc(OC)c(N(CC(=O)NCCSC2CCCCC2)S(=O)(=O)c2ccccc2)c1` are 14.6 µM (active) and -18.5%.
As to `CC(=O)NCCc1nc2cc(NC(=O)c3cccc([N+](=O)[O-])c3)ccc2n1C`, the Potency entry is “inactive”.
For the compound `COc1cc(S(=O)(=O)NCc2ccncc2)c(OC)cc1Br`, the Potency is 23.1 µM (active) and the cell number change is 3.68%.
On to `Cc1ccc(NS(=O)(=O)c2ccc(Cl)s2)cc1S(=O)(=O)N(C)C`, for which the Potency result was “inactive” and the cell number change was 9.65%.
As to `O=S(=O)(c1ccccc1)N1N=C(c2ccc(Br)cc2)CC1c1ccco1` (centres undefined), the Potency was 16.4 µM (active) and the cell number change is 13.4%.
For the compound `CC1(C(=O)OCc2cc(=O)n3cc(Br)ccc3n2)CC1(Cl)Cl` (centres undefined), the Potency result is “inactive” and the cell number change is 20.1%.
As to `O=S(=O)(c1cccc2cccnc12)N(CCO)CCO`, the Potency result is “inactive” and the cell number change came out at -16.7%.
Regarding `O=S(=O)(NNC(=S)Nc1ccc(S(=O)(=O)Nc2ncccn2)cc1)c1ccc(Br)cc1`, the Potency result was “inactive” and the cell number change is 4.32%.
Consider `Cc1cc(NC(=O)Nc2cccc([N+](=O)[O-])c2)no1`, for which the Potency entry was “inactive”.
In the case of `CCOCCCNC(=O)C1CCCN1C(=O)Nc1ccccc1[N+](=O)[O-]` (centres undefined), the Potency entry was “inactive” and the cell number change amounted to 3.63%.
As to `Nc1ccc(C(=O)OCCCc2nc3ccccc3[nH]2)cc1`, the Potency result was “inactive” and the cell number change was found to be 0.404%.
As for `Cc1ccc(NC(=O)N(CCC(=O)O)Cc2ccccc2)cc1`, the Potency entry is “inactive”.
As for `O=C(C1CC(=O)N(c2ccccc2)C1)N1CCN(C2=NS(=O)(=O)c3ccccc32)CC1` (centres undefined), the Potency result was “inactive”.
As for `CCOC(=O)C1(Cc2ccccc2)CCN(Cc2cn[nH]c2-c2ccccc2)CC1`, the Potency entry is “inactive” and the cell number change was found to be 4.32%.
Consider `CC1Sc2ccc(S(=O)(=O)CCC(=O)NC3CCCCC3C)cc2NC1=O` (centres undefined), for which the Potency entry was “inactive” and the cell number change was 7.41%.
Taken in the same sequence, the figures for `C/C(=N\NC(=O)Cc1cccn1C)c1ccc([N+](=O)[O-])cc1` were “inactive” and 2.69%.
On to `CC(C)C12CN3CC(C(C)C)(CN(C1)C3(C)C)C2=O`, for which the Potency entry is “inactive” and the cell number change is 8.23%.
On to `CCOC(=O)C1=C(CS(=O)(=O)c2ccccc2)NC(=O)NC1c1cccc(OC)c1` (centres undefined), for which the Potency result is “inactive” and the cell number change was 15.2%.
On to `O=C(COc1ccc2c(c1)CCC2)N1CCN(c2cccc(C(F)(F)F)c2)CC1`, for which the Potency result was “inactive” and the cell number change was 20.7%.
For `NC(=O)CN1C(=O)C(O)(CC(=O)/C=C\c2ccc3c(c2)OCO3)c2ccccc21` (centres undefined), the Potency result was “inactive” and the cell number change is -3.53%.
In the case of `Cc1ccc(S(=O)(=O)CNC(=O)c2ccccc2)cc1`, the Potency result was “inactive” and the cell number change was 10%.
The corresponding values for `Clc1ccc(C2=Nn3c(nnc3-c3cccnc3)SC2)s1` are “inactive” and -22.1%.
`CCN(C(=O)CN1C(=O)/C(=C/c2ccccc2)SC1=S)C1CCS(=O)(=O)C1` (centres undefined): the Potency entry is “inactive” and the cell number change was -6.26%.
Taken in the same sequence, the figures for `CCc1nnc(NS(=O)(=O)c2ccc(NC(=O)c3ccco3)cc2)s1` were “inactive” and -17.4%.
The corresponding values for `COc1ccc2[nH]c(=O)c(CN(Cc3cccnc3)Cc3nnnn3CC3CCCO3)cc2c1` (centres undefined) are “inactive” and -7.7%.

For the origin of these results see PubChem BioAssay AID2685 (National Center for Advancing Translational Sciences (NCATS), 2010).
